Data as given in PubChem BioAssay (NCATS).
Inconclusive results are not listed. Activity calls are given as the source filed them. The call rests on the fitted dose curve; in most records, active means well fitted curve in the direction sought with a large enough effect; inconclusive means small, poorly fitted or top-dose-only effect, or another doubt; inactive means no such curve, though single readings can be large; an effect the other way counts as inactive or inconclusive.

Assays:
[1] = molecular target: Glutathione peroxidase 1 (Homo sapiens) (UniProt P07203); assay: Primary qHTS Assay for Inhibitors of Recombinant Selenoprotein Glutathione Peroxidase 1 (GPX1) (AID 1845191); conditions: recombinant GPX1, GR-coupled NADPH fluorescence, 15 min; series mostly up to 27.7 µM; further: nearly all actives have a fitted effect of over 65% in size; on activity, negative = inhibition: on the % scale 0 is the no-effect control and ±100 the full control effect
Sequence of Glutathione peroxidase 1 (Homo sapiens) (P07203 whole entry, looked up): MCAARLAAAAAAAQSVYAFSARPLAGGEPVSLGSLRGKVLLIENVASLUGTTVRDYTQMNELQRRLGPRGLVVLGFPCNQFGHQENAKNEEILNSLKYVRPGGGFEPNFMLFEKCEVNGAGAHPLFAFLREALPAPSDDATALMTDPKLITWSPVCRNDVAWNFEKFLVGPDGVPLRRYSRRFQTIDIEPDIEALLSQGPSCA
Method in brief: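 GR-coupled assay: compounds preincubated 30 min at room temperature with GPX1, then reaction started with CHP; final 10 nM GPX1, 1 mM GSH, 0.5 mM CHP, 0.5 mM NADPH, 100 nM GR, 0.01% BSA, pH 7.5 Tris buffer. NADPH fluorescence (340/450 nm) read at 0 and 15 min.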

[2] = molecular target: Phospholipid hydroperoxide glutathione peroxidase GPX4 (Homo sapiens) (UniProt P36969); assay: Primary qHTS Assay for Inhibitors of Recombinant Selenoprotein Glutathione Peroxidase 4 (GPX4) (AID 1845192); conditions: recombinant GPX4, GR-coupled NADPH fluorescence, 15 min; series mostly up to 27.8 µM; further: nearly all actives have a fitted effect of over 65% in size; on activity change, negative = inhibition: on the % scale 0 is the no-effect control and ±100 the full control effect
Sequence of Phospholipid hydroperoxide glutathione peroxidase GPX4 (Homo sapiens) (P36969 whole entry, looked up): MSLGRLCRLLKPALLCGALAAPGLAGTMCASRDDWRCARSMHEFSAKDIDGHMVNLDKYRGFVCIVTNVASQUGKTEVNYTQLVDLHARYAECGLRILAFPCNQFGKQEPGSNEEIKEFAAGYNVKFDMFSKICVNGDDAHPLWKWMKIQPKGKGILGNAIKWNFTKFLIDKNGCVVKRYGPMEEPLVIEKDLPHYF
Method in brief: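 GR-coupled assay: recombinant GPX4 preincubated 30 min with compound at room temperature; final 200 nM GPX4, 1 mM GSH, 0.5 mM cumene hydroperoxide, 0.5 mM NADPH, 100 nM GR, 0.01% BSA, pH 7.5 Tris. NADPH fluorescence (340/450 nm) read at 0 and 15 min.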

[3] = molecular target: Luciferin 4-monooxygenase (Photinus pyralis) (UniProt P08659); assay: Primary firefly luciferase (FLuc) qHTS assay for identification of artifact compounds. (AID 1845220); conditions: purified firefly luciferase, luminescence, 5 min; series mostly up to 54.1 µM; further: nearly all actives have a fitted effect of over 60% in size;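 on activity change, negative = inhibition: plate controls were DMSO vehicle for no effect and no enzyme for full effect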
Method in brief: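 Titrated compounds were incubated 15 min at RT, protected from light, with luciferin and ATP at 10 uM; reaction started with 10 nM FLuc, luminescence imaged at 5 min, and concentration-response fitted by Hill equation.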

[4] = Primary fluorescence-based thiol-reactive (MSTI) qHTS assay for identification of artifact compounds. (AID 1845221); conditions: MSTI thiol-reactivity probe, 1 h; series mostly up to 53.8 µM; further: nearly all actives have a fitted effect of over 65% in size; further: potency means the concentration at half of the fitted maximal effect;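 on activity change, negative = thiol reactive: thiol-reactive compounds lower the probe fluorescence signal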
Method in brief: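 Probe: MSTI 4 uM, PBS pH 7.4, 2% DMSO. Incubation 1 h, RT, light-protected. Readout fluorescence 525/598 nm.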

[5] = test system: Nanoluciferase (engineered Oplophorus gracilirostris luciferase); assay: Primary Nanoluciferase (NLuc) qHTS assay for identification of artifact compounds. (AID 1845222); conditions: NLuc-conditioned medium, Nano-Glo luminescence, 5 min; series mostly up to 54.1 µM;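 further: NLuc secreted into diluted conditioned medium of S16 cells; 0% = DMSO and -100% = no enzyme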
Method in brief: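 qHTS format, against NLuc in S16 cell-conditioned medium. Nano-Glo substrate 1:100 was added after 15 min at room temperature. Luminescence was taken after a further 5 min.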

[6] = Primary redox qHTS assay for identification of artifact compounds. (AID 1845223); conditions: Amplex Red/HRP redox cycling with DTT, fluorescence; series mostly up to 53.8 µM;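 further: 0% = DMSO and 100% = reference compound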
Method in brief: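 Amplex Red (25 uM) and HRP (250 mU/mL) in HBSS, with compounds for 15 min, then 250 uM DTT for 30 min, room temperature, dark. Fluorescence 525/598 nm read; normalized to DMSO and 10 uM DA3003; Hill fit.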

C/C(=C\CCC1(C)C2CC3C(C2)C31C)C(=O)O (stereo not given)
inactive: Potency [1] | Potency [2] | Potency [3] | Potency [4] | Potency [5] | Potency [6]

Cc1cc(O[C@@H]2O[C@H](COC(=O)CC(=O)O)[C@@H](O)[C@H](O)[C@H]2O)c(C(C)C)cc1O
active: Potency [4] 5.19 µM
inactive: Potency [1] | Potency [2] | Potency [3] | Potency [5] | Potency [6]

C=C1[C@H](OC(C)=O)[C@H]2[C@@H](OC(=O)c3ccccc3)[C@@H](C)C[C@]2(O)[C@@H](OC(C)=O)[C@H](C)/C=C/C(C)(C)C(=O)[C@H](OC(C)=O)[C@H]1OC(C)=O
inactive: Potency [1] | Potency [2] | Potency [3] | Potency [4] | Potency [5] | Potency [6]

CC1(CO)CCCC2(C)C1C(OC(=O)c1ccccc1)CC1C(=O)OCC12O (stereo not given)
inactive: Potency [1] | Potency [2] | Potency [3] | Potency [4] | Potency [5] | Potency [6]

C/C(=C\CC[C@H](CO)[C@@H]1CC[C@]2(C)C3=C(CC[C@@]12C)[C@@]1(C)CCC(=O)C(C)(C)C1CC3)C(=O)O (stereo not given in full)
inactive: Potency [1] | Potency [2] | Potency [3] | Potency [4] | Potency [5] | Potency [6]

C[C@@H](NC(=O)c1cc(C(=O)N[C@@H](Cc2ccccc2)[C@H](O)CNC2CC2)cc(N(C)S(C)(=O)=O)c1)c1ccccc1
inactive: Potency [1] | Potency [2] | Potency [3] | Potency [4] | Potency [5] | Potency [6]

CC1=C[C@H](O)[C@H]2C(C)(C)CCC[C@]2(C)[C@@]1(O)CO
inactive: Potency [1] | Potency [2] | Potency [3] | Potency [4] | Potency [5] | Potency [6]

COc1cc(OC)cc(-c2ccc3c(-c4ccc(F)cc4)[nH]nc3n2)c1
inactive: Potency [1] | Potency [2] | Potency [3] | Potency [4] | Potency [5] | Potency [6]

C=C1CC[C@@H]2C(C)(C)CCC[C@@]2(C)[C@@H]1CC/C(=C/C(=O)OC)COC(C)=O
inactive: Potency [1] | Potency [2] | Potency [3] | Potency [4] | Potency [5] | Potency [6]

CCN=C1N[C@@H]2[C@@H](O)[C@H](O)[C@@H](CO)O[C@@H]2S1
inactive: Potency [1] | Potency [2] | Potency [3] | Potency [4] | Potency [5] | Potency [6]

CC[C@@H]1C(=O)O[C@]23C=C[C@@H]4C(C(=O)OC)=CO[C@H](O[C@@H]12)[C@@H]43
inactive: Potency [1] | Potency [2] | Potency [3] | Potency [5] | Potency [6]
active: Potency [4] 10.6 µM

CC(C)N(CCCNC(=O)Nc1ccc(C(C)(C)C)cc1)C[C@H]1O[C@@H](n2ccc3c(N)ncnc32)[C@H](O)[C@@H]1O
inactive: Potency [1] | Potency [2] | Potency [3] | Potency [4] | Potency [5] | Potency [6]

C=C1CCC2C(C)(C(=O)OC)CCCC2(C)C1CCC1=CCOC1=O (stereo not given)
inactive: Potency [1] | Potency [2] | Potency [3] | Potency [4] | Potency [5] | Potency [6]

C[C@@H]1O[C@@H](O[C@H]2[C@H](OC(=O)[C@]34CCC(C)(C)C[C@H]3C3=CCC5[C@@]6(C)CC[C@H](O[C@@H]7O[C@H](CO[C@@H]8OC[C@H](O)[C@H](O)[C@H]8O)[C@@H](O)[C@H](O)[C@H]7O)C(C)(C)C6CC[C@@]5(C)[C@]3(C)C[C@H]4O)OC[C@@H](O)[C@@H]2O)[C@H](O)[C@H](O[C@@H]2OC[C@](O)(CO)[C@H]2O)[C@H]1O[C@@H]1OC[C@H](O)[C@H](O[C@@H]2OC[C@@H](O)[C@H](O)[C@H]2O)[C@H]1O (stereo not given in full)
inactive: Potency [1] | Potency [2] | activity change, negative = inhibition [3] -1.94% [at 11.6 µM] | activity change, negative = thiol reactive [4] 415% [at 11.5 µM] | activity, negative = inhibition [5] 0.577% [at 11.6 µM] | redox activity (% of DA3003) [6] 19.6% [at 11.5 µM]

FC(F)(F)c1nnc2c(Sc3ccccc3)nc3ccc(Cl)cc3n12
inactive: Potency [1] | Potency [2] | Potency [3] | Potency [4] | Potency [5] | Potency [6]

FC(F)(F)Oc1ccc(-c2ccc3nnc(C(F)(F)F)n3c2)cc1
inactive: Potency [1] | Potency [2] | Potency [3] | Potency [4] | Potency [5] | Potency [6]

CC(C)=C1CC2C(CCC2(C)O)C(C)(O)CC1=O (stereo not given)
inactive: Potency [1] | Potency [2] | Potency [3] | Potency [5] | Potency [6]
active: Potency [4] 23.8 µM

C[C@@H]1CC[C@]2(C(=O)O)CC[C@]3(C)C(=CCC4[C@@]5(C)C[C@@H](O)[C@H](O)[C@@](C)(CO)C5CC[C@]43C)C2[C@H]1C (stereo not given in full)
inactive: Potency [1] | Potency [2] | Potency [3] | Potency [4] | Potency [5] | Potency [6]

O=C1C(Cl)=C(N2CCOCC2)C(=O)N1c1ccc(Cl)c(Cl)c1
inactive: Potency [1] | Potency [2] | Potency [3] | Potency [4] | Potency [5] | Potency [6]

CC1=C2CC(O)(C(C)(C)O)C(O[C@@H]3O[C@H](CO)[C@@H](O)[C@H](O)[C@H]3O)CC(C)C2CC1=O (stereo not given in full)
inactive: Potency [1] | Potency [2] | Potency [3] | Potency [5] | Potency [6]
active: Potency [4] 3.67 µM
